Consider 8 molecules from PubChem BioAssay (NCATS).

Values joined by “and” are separate entries in the source; they are usually repeats but may differ in a detail not shown here. Identical values can stand only once. Results filed as inconclusive are left out. A structure can be active in one record and inactive in another. Active and inactive are the calls of the source. Unless noted, calls follow the shape of the dose curve; as a rule, active = well fitted curve in the direction sought with a large enough effect; inconclusive = small, poorly fitted or top-dose-only effect, or another doubt; inactive = no such curve, though single readings can be large; an effect the other way counts as inactive or inconclusive.

The nature of assay [1]: Cell Viability - SK-N-SH (AID 435; calls by dose curve;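 also: potency is read from the fitted curve at half-maximal effect; compound exposure lasted 40 h at 37 °C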). Particulars: SK-N-SH neuroblastoma cell viability qHTS. In a few lines:
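SK-N-SH human neuroblastoma cells (1500/well) were exposed to compounds in complete medium for 40 h at 37 °C, and intracellular ATP was then measured by CellTiter-Glo luminescence. AC50 was taken from Hill fits, normalized to DMSO and 100 uM tamoxifen.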
A general note: qHTS replaces the single test concentration by a dilution series.

The target of assay [2] is Mitogen-activated protein kinase 10 (Mus musculus) (UniProt Q61831). Kind of assay: JNK3 AlphaScreen Assay (AID 530; active = well fitted curve in either direction with a large enough effect, not every such curve was filed as active;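 also: kinase came from lysate of stimulated human HepG2 cells; signal reports phosphorylation of biotinylated GST-cJun 1-79 at Ser73 with 10 µM ATP; % is scaled to controls: 0 for no effect and ±100 for the full control effect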). The note with it: JNK3 lysate, c-Jun phosphorylation; series mostly up to 11.4 µM. In a few lines:
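Phosphorylation of biotinylated GST-cJun(1-79) at Ser73 is measured by AlphaScreen proximity luminescence. Enzyme is JNK3 in HepG2 lysates activated with interleukin-1beta and tumor necrosis factor alpha; ATP is 10 uM final.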
On the technique in general: In Alpha technology, singlet oxygen from a donor bead excites a nearby acceptor bead.

A short description of assay [3]: MultiTox-Fluor Cytotoxicity Assay - LYMP1-002 - Live Cells (AID 955).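 Also: cells exposed to compound for 16 hours; % is scaled to controls: 0 for no effect and ±100 for the full control effect.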 The note with it: LYMP1-002 lymphoblastoid live-cell protease fluorescence viability; series mostly up to 46.1 µM. In a few lines: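 Cells were seeded at 2500 per well and incubated 5 hr. Compounds were then added for 16 hr at 37 C, followed by MultiTox-Fluor reagent for 60 min at room temperature and fluorescence reading of viable-cell protease signal.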

A short description of assay [4]: Cell Viability - LYMP2-023 (AID 975). Also: nearly all actives have a fitted effect of over 55% in size. Also: potency is read from the fitted curve at half-maximal effect. Particulars: LYMP2-023 lymphoblastoid cell viability; series mostly up to 92.2 µM. The method in brief:
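Steps: seed 2500 human lymphoblastoid cells per well, incubate 5 hr at 37 C, add compound for 24 hr at 37 C, add CellTiter-Glo, hold 30 min at room temperature, read luminescence. AC50 derived by Hill modelling.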

A short description of assay [5]: Cell Viability - LYMP2-025 (AID 976).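 Also: plate controls were DMSO only for no effect and tetraoctylammonium bromide control for full effect.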 The note with it: LYMP2-025 lymphoblastoid cell viability; series mostly up to 92.2 µM. In a few lines: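 Acute cytotoxicity is scored as a concentration-dependent fall in intracellular ATP, measured by luciferase luminescence, in human lymphoblastoid LYMP2-025 cells exposed to compound for 24 hours at 37 C. AC50 values come from standard Hill fits.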

A short description of assay [6]: Cell Viability - LYMP2-007 (AID 979).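 Also: cells exposed to compound for 24 h before reading; nearly all actives have a fitted effect of over 60% in size.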 Also: potency is read from the fitted curve at half-maximal effect. The note with it: LYMP2-007 lymphoblastoid cell viability; series mostly up to 92.2 µM. In a few lines: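 Cells are seeded at 2500 per well and rested 5 hr. Compounds are then added over a concentration series for 24 hr at 37 C. CellTiter-Glo is added for 30 min at room temperature before luminescence reading.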
Assay [7] in a line: Cell Viability - LYMP2-018 (AID 985).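 Also: compound exposure lasted 24 hr at 37 °C; plate controls were DMSO only for no effect and tetraoctylammonium bromide at 92 µM for full effect; nearly all actives have a fitted effect of over 50% in size.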 Particulars: LYMP2-018 lymphoblastoid cells, viability (qHTS); series mostly up to 92.2 µM. In a few lines:
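Seed 2500 lymphoblastoid cells per well, incubate 5 hr at 37 C, add compound and incubate 24 hr at 37 C, add CellTiter-Glo, wait 30 min at room temperature, then read luminescence.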

Assay [8] addresses Glucocorticoid receptor (Homo sapiens) (UniProt P04150). Briefly: qHTS assay for small molecule antagonists of glucocorticoid receptor signaling (AID 588533; active = well fitted inhibition curve with a large enough effect in the signal ratio, with a control signal flat, not every such curve was filed as active; the % refers to the signal ratio;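 also: cells stimulated with 2 nM dexamethasone as agonist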; also: potency is read from the fitted curve at half-maximal effect). The note with it: HeLa MMTV-bla, GRE beta-lactamase ratio, antagonist mode, 18 h; series mostly up to 76.8 µM. In a few lines: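 Antagonist-mode qHTS: compound titrations added to GRE-bla HeLa cells, then dexamethasone 2 nM final; 18 h, 37 C. CCF4 FRET fluorescence normalized to dexamethasone and DMSO; IC50 from Hill fit.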

Assay [9] is described as follows: qHTS assay for small molecule antagonists of peroxisome proliferator-activated receptor delta signaling (AID 588535).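 Also: cells co-treated with a PPAR-delta agonist as stimulator during compound exposure.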 The note with it: HEK293T PPARd-UAS-bla, beta-lactamase FRET ratio, 18 h; 460 nm channel. The method in brief: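 Inhibition of PPAR-delta response element-driven beta-lactamase expression is measured in HEK293T cells exposed to a compound titration series for 18 hrs at 37 C. Half-maximal inhibition comes from Hill equation fitting.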

The target of assay [10] is Thyroid hormone receptor beta (Homo sapiens) (UniProt P10828). Briefly: qHTS assay for small molecule antagonists of thyroid hormone receptor beta signaling (AID 588547; active = well fitted inhibition curve with a large enough effect in the signal ratio, with a control signal flat, not every such curve was filed as active; the % refers to the signal ratio;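 also: cells stimulated with 0.4 nM T3 agonist during compound exposure; % is scaled to controls: 0 for no effect and ±100 for the full control effect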). The note with it: TR-UAS-bla HEK293, beta-lactamase ratio, antagonist mode, 18 h. The method in brief:
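TR-UAS-bla GripTite HEK293 cells in 2% charcoal/dextran FBS medium were preincubated 4 h at 37 C, given compound (0.59 nM to 92 uM) plus 0.4 nM T3 (final) for 18 h, then CCF4 for 2 h at RT; Hill fit gave IC50.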

A short description of assay [11]: Cell Viability - BJ (AID 421; calls by dose curve;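 also: potency is read from the fitted curve at half-maximal effect; cells exposed to compound for 40 hours at 37 °C before readout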). Particulars: BJ fibroblast viability, qHTS. The method in brief: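 Quantitative HTS: ATP depletion in BJ cells after 40 hr compound exposure in complete culture medium, detected with CellTiter-Glo; AC50 from standard Hill fits.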
The nature of assay [12]: Cell Viability - LYMP2-022 (AID 987). Also: nearly all actives have a fitted effect of over 55% in size. Also: potency is read from the fitted curve at half-maximal effect. The note with it: LYMP2-022 lymphoblastoid cell viability; series mostly up to 92.2 µM. The method in brief:
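Cells were seeded at 2500 per well, rested 5 hr at 37 C, and treated with titrated compounds for 24 hr at 37 C. Cellular ATP was then quantified by luciferase luminescence, and AC50 values were derived from Hill-modelled concentration-response curves.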

Assay [13] deals with Bile acid receptor (Homo sapiens) (UniProt Q96RI1). Kind of assay: qHTS assay for small molecule antagonists of farnesoid X receptor signaling (AID 588526; calls by dose curve; also: % is scaled to controls: 0 for no effect and ±100 for the full control effect). The note with it: HEK293T FXR-UAS-bla, beta-lactamase ratio, antagonist mode; series mostly up to 76.7 µM. The method in brief: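 Concentration-response titrations were fitted to the Hill equation for half-maximal inhibition and maximal response, with data normalised to 50 uM chenodeoxycholic acid and DMSO control wells. Cells: FXR-UAS-bla HEK293T, dialyzed FBS.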

Assay [14] deals with Voltage-gated inwardly rectifying potassium channel KCNH2 (Homo sapiens) (UniProt Q12809). Kind of assay: qHTS Assay for Small Molecule Inhibitors of the Human hERG Channel Activity (AID 588834).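 Also: top concentration of the series differs between compounds; % is scaled to controls: 0 for no effect and ±100 for the full control effect; lower thallium flux fluorescence means stronger hERG block; nearly all actives have a fitted effect of over 50% in size.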 Particulars: U2OS BacMam hERG, FluxOR thallium flux fluorescence; series mostly up to 92.2 µM. In a few lines: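 In hERG-transduced U2OS cells, dye-loaded for 1 hr at room temperature in dark, test compounds incubated 10 min at 37 °C before thallium stimulation. AC50 values derived by Hill modelling of concentration-response.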

Assay [15] is described as follows: Cell Viability - LYMP1-003 - Assay at 40 hr (AID 964). Also: % is scaled to controls: 0 for no effect and ±100 for the full control effect; nearly all actives have a fitted effect of over 60% in size. Particulars: LYMP1-003 lymphoblastoid viability; series mostly up to 92.2 µM. In a few lines: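 Luminescent ATP signal (CellTiter-Glo) served as the viability read-out after 40 hr compound treatment of human lymphoblastoid LYMP1-003 cells at 37 C. Decreases in ATP were fitted with the Hill equation to give AC50.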

A short description of assay [16]: Cell Viability - LYMP2-019 (AID 973). Also: nearly all actives have a fitted effect of over 55% in size. Also: potency is read from the fitted curve at half-maximal effect. Particulars: LYMP2-019 lymphoblastoid cell line viability; series mostly up to 92.2 µM. In a few lines: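 Cytotoxicity is scored as a concentration-dependent drop in cellular ATP after cells (2500/well) receive compound for 24 hr at 37 C. Tetraoctylammonium bromide serves as positive control.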
A short description of assay [17]: Cell Viability - LYMP2-001 (AID 921). Also: nearly all actives have a fitted effect of over 70% in size. Also: potency is read from the fitted curve at half-maximal effect. The note with it: LYMP2-001 lymphoblastoid cell viability; series mostly up to 92.2 µM. The method in brief: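 Human lymphoblastoid cells (Coriell), 2500 per well, were preincubated 5 hr at 37 C, then exposed to compounds in complete medium for 24 hr at 37 C. Cellular ATP was read by CellTiter-Glo luminescence; AC50 from Hill fits of concentration-response data.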

Assay [18] is described as follows: MultiTox-Fluor Cytotoxicity Assay - LYMP1-001 - Live Cells (AID 947).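 Also: 0% = DMSO only and full inhibition = tetraoctylammonium bromide control.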 The note with it: LYMP1-001 lymphoblastoid cells, live-cell protease fluorescence viability; series mostly up to 92.2 µM.
The target of assay [19] is Glucocorticoid receptor (Homo sapiens) (UniProt P04150). Briefly: qHTS assay for small molecule agonists of glucocorticoid receptor signaling (AID 588532; active = well fitted curve in the direction sought with a large enough effect in the signal ratio, with a control signal flat; the % refers to the signal ratio;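 also: 100% = dexamethasone at 0.1 µM and 0% = DMSO only wells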). The note with it: HeLa MMTV-bla, beta-lactamase ratio, agonist, 18 h; stronger effect = higher value; percent of dexamethasone control, DMSO zero. In a few lines: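 Stimulation of a glucocorticoid response element-driven beta-lactamase gene was measured in HeLa cells. Responses were scaled between DMSO basal and 0.1 uM dexamethasone, then fitted for half-maximal stimulation.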

Assay [20] has as its target Peroxisome proliferator-activated receptor gamma (Homo sapiens) (UniProt P37231). Briefly: qHTS assay for small molecule antagonists of peroxisome proliferator-activated receptor gamma signaling (AID 588537; active = well fitted inhibition curve with a large enough effect in the signal ratio, with a control signal flat, not every such curve was filed as active; the % refers to the signal ratio;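 also: reporter cells co-stimulated with 50 nM rosiglitazone agonist during compound treatment; % of control where 0% means no effect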). The note with it: HEK293 PPARg-UAS-bla, beta-lactamase ratio, antagonist mode; series mostly up to 76.8 µM. In a few lines:
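Compounds are tested as concentration series for inhibition of rosiglitazone-driven (50 nM) reporter expression in GeneBLAzer PPAR-gamma-UAS-bla HEK293 cells. After 16 h at 37 C, CCF4 substrate is added for 2 h at room temperature and blue/green fluorescence is measured.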

Chain of Glucocorticoid receptor (Homo sapiens) (P04150 whole entry, looked up): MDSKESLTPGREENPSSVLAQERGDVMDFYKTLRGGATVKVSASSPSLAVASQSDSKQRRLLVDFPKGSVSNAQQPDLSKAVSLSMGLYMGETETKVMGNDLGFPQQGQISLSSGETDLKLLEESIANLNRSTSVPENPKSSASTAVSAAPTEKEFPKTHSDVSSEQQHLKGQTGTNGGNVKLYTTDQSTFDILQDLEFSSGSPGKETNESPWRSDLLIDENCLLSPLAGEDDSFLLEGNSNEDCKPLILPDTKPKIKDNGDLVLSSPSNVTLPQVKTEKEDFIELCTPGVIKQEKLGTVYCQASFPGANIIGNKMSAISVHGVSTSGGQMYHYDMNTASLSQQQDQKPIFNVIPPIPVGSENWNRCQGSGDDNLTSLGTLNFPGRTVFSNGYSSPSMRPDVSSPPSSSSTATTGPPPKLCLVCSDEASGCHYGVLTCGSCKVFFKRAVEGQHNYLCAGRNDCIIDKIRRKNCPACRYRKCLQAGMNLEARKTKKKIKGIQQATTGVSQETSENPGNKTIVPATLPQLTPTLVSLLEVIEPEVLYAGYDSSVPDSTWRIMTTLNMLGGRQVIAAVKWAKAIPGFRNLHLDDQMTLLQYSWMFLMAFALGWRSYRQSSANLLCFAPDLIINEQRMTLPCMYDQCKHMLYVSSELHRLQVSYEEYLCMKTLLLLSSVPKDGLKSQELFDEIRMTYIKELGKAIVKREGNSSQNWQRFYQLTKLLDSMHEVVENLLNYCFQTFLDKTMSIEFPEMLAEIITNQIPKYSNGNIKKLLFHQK
Chain of Voltage-gated inwardly rectifying potassium channel KCNH2 (Homo sapiens) (Q12809 whole entry, looked up): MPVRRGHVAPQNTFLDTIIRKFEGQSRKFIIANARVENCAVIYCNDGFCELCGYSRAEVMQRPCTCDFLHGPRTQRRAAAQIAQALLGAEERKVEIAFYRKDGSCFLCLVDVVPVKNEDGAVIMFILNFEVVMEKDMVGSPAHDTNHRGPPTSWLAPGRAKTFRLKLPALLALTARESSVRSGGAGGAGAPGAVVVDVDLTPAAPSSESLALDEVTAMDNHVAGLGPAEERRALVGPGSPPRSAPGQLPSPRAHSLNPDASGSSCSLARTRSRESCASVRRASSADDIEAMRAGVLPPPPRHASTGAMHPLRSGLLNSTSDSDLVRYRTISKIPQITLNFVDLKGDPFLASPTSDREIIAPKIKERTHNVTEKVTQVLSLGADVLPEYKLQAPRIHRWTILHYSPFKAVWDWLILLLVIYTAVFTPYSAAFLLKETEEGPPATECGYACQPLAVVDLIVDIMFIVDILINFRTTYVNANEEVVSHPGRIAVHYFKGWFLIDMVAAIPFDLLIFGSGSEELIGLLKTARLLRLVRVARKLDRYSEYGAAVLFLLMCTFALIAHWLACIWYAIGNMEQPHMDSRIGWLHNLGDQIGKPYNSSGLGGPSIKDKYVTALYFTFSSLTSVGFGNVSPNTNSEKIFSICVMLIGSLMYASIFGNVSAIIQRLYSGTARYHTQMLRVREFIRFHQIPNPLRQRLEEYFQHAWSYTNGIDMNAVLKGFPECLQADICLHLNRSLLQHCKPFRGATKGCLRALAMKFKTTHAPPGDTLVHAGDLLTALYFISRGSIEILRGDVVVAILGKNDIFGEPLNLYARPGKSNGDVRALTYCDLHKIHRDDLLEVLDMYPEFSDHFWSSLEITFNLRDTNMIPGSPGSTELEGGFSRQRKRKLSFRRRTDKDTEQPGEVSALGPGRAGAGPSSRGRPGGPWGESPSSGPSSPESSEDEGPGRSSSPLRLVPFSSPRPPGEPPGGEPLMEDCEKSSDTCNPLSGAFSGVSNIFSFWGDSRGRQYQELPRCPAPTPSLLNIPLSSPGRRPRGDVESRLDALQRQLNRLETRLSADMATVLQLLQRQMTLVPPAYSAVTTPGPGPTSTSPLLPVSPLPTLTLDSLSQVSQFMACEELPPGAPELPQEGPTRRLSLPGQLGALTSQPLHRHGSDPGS
Chain of Bile acid receptor (Homo sapiens) (Q96RI1 whole entry, looked up): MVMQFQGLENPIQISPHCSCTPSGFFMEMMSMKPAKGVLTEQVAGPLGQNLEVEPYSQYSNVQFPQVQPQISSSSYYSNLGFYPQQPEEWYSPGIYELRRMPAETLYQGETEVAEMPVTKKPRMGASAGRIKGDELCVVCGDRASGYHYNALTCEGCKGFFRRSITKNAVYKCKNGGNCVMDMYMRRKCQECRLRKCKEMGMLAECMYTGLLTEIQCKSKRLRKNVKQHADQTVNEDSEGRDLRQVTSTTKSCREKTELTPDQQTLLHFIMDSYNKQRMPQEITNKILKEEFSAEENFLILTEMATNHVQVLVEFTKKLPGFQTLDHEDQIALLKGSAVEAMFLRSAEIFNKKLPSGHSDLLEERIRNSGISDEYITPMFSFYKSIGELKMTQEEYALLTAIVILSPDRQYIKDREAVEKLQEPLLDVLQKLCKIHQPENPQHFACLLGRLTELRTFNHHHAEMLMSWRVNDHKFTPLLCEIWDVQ
Chain of Thyroid hormone receptor beta (Homo sapiens) (P10828 whole entry, looked up): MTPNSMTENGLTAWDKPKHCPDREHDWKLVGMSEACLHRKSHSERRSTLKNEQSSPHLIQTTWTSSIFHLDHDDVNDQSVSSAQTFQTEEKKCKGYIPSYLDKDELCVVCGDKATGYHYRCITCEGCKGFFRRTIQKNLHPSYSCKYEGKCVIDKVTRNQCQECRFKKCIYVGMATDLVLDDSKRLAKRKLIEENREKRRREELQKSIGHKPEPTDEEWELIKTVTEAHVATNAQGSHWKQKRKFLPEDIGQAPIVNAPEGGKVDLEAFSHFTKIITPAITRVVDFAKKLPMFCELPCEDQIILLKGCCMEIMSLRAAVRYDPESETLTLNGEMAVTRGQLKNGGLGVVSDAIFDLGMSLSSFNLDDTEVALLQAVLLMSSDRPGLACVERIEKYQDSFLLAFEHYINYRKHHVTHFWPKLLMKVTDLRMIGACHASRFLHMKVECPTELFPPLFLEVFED
Chain of Peroxisome proliferator-activated receptor gamma (Homo sapiens) (P37231 whole entry, looked up): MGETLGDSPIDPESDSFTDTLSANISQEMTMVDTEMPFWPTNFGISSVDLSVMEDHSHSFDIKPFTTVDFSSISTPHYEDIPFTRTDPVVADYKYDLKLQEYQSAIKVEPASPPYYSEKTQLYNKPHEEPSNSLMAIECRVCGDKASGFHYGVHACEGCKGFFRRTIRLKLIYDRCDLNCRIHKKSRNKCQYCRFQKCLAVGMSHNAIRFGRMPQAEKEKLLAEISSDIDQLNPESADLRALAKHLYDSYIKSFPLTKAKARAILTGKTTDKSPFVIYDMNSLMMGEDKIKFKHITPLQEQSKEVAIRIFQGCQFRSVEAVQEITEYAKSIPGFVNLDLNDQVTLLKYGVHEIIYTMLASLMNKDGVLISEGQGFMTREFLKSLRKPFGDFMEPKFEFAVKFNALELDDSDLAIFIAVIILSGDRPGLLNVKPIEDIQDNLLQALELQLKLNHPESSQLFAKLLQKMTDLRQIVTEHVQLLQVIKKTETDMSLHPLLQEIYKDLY

Consider `COc1ccc(C)cc1N`, for which the Potency in assay [1] is > 92 µM (inactive). Moreover, the Potency result in assay [2], in assay [4], in assay [5], in assay [6], in assay [7] and in [8] was “inactive” in each case. For the same molecule, in [3], the outcome was inactive. In addition, in assay [9], the max response was 4.23%. Further, in assay [10], the activity change % (negative = inhibition) is -19.2% (inactive).
Regarding `Cc1ccc(O)c(N)c1`, the results for the Potency in assay [11], in assay [6] and in [12] were > 92 µM (inactive), 50.1 µM (active) and 39.8 µM (active), respectively. The Potency entry in [2], in assay [5], in assay [13] and in assay [14] was “inactive” in each case. Further, in [3], the molecule was classed as inactive. The max response in [9] is -35.8%. Besides, the activity change % (negative = inhibition) in [10] was -10.8% (inactive).
Take `CCOc1ccc2nc(N)sc2c1`: the Potency in [11] and in assay [1] was > 92 µM (inactive) throughout. The Potency entry in assay [2], in assay [15], in [16], in [4], in assay [7] and in assay [8] was “inactive” each time. In addition, in assay [10], the activity change % (negative = inhibition) was -4.05% (inactive).
For the molecule `O=C1OC(=O)c2ccccc21`, the Potency in [11] and in [1] was > 92 µM (inactive) in each case. In addition, the Potency result in assay [2], in [17], in assay [18], in assay [5], in assay [6] and in assay [7] was “inactive” each time. Also, the Potency result in assay [12], in assay [13] and in [8] was “inactive” throughout. In addition, the max response in [9] was -31.3%. In addition, the activity change % (negative = inhibition) in [10] was 1.82% (inactive).
As to `Oc1c(Cl)cc(Cl)c(Cl)c1Cl`, in assay [1], the Potency was > 92 µM (inactive). Moreover, the Potency result in [2], in assay [17], in [18], in [15], in [16] and in [4] was “inactive” throughout. In addition, the Potency result in [6], in assay [7], in assay [12], in assay [13] and in assay [8] was “inactive” throughout. Also, the molecule was called inactive in assay [3]. Moreover, the activation in assay [19] is 5.94% (inactive). The max response in assay [9] stood at 22.5%.
For the molecule `C[C@@H]1CC2(OC(O)[C@]3(C)O[C@H]23)O[C@H]2C[C@@]3(C)[C@@H]4CC[C@H]5C(C)(C)C(O[C@@H]6OC[C@@H](O)[C@H](O)[C@H]6O)CC[C@@]56C[C@@]46CC[C@]3(C)[C@@H]12` (stereo partly drawn), the Potency in assay [11] was > 92 µM (inactive). The Potency entry in assay [2], in assay [18], in assay [6] and in [14] was “inactive” throughout. In [3], the molecule was classed as inactive. The activation in [19] is 1.76% (inactive).
Take `C=CC(=O)OCCCCCCOC(=O)C=C`: the Potency in assay [1] is 50.2 µM (active); in [17] it was 31.6 µM (active); in assay [16], 50.1 µM (active); in assay [4], 39.8 µM (active); in [12], 39.8 µM (active); in assay [8], 39.8 µM (active) and inactive. Further, the Potency entry in assay [2], in [13], in [20] and in assay [14] was “inactive” throughout. Further, the activation in assay [19] is -0.42% (inactive) and -1.5% (inactive). In assay [9], the max response was determined as 35%.
With `CCN(CC)c1ccc(N)cc1`, in assay [12], the Potency is 39.8 µM (active). Moreover, the activation in assay [19] was 8.72% (inactive).
